In PubChem BioAssay AID1159580 (chemical genetic matrix, 2015):
Screen size: about 5,500 compounds; about 2,000 (36%) were called active. Another 18% or so got no clear call; they are omitted. No stated cut-off is given here; in the data, active means normalized growth mostly below about 0.91 (no sharp cut-off); inconclusive means no clear call, values can overlap the other calls; inactive means mostly above about 0.92. This is one part of the list. Where a SMILES comes first, the peptide text is derived from it.

Assay: chemical genetic growth profiling, strain panel (AID 1159580);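 further: tested at 20 µM; growth read once vehicle control cultures reached saturation at 30 °C; 1 = growth at the plate median or of vehicle wells; lower values mean less growth of the strain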
Settings: growth OD
[1] = S. cerevisiae deletion strains, locus YAL013W, strain DEP1, hits give low values
[2] = S. cerevisiae deletion strains, locus YBR021W, strain FUR4, hits give low values
[3] = S. cerevisiae deletion strains, locus YBR229C, strain ROT2, hits give low values
[4] = S. cerevisiae deletion strains, locus YCL029C, strain bik1, hits give low values
[5] = S. cerevisiae deletion strains, locus YDL035C, strain GPR1, hits give low values
[6] = S. cerevisiae deletion strains, locus YDL074C, strain BRE1, hits give low values
[7] = S. cerevisiae deletion strains, locus YDL101C, strain DUN1, hits give low values
[8] = S. cerevisiae deletion strains, locus YDL185W, strain tfp1, hits give low values
[9] = S. cerevisiae deletion strains, locus YDL192W, strain arf1, hits give low values
[10] = S. cerevisiae deletion strains, locus YDR101C, strain arx1, hits give low values
[11] = S. cerevisiae deletion strains, locus YDR162C, strain NBP2, hits give low values
[12] = S. cerevisiae deletion strains, locus YDR318W, strain mcm21, hits give low values
[13] = S. cerevisiae deletion strains, locus YDR388W, hits give low values
[14] = S. cerevisiae deletion strains, locus YDR502C, strain sam2, hits give low values
[15] = S. cerevisiae deletion strains, locus YEL061C, strain CIN8, hits give low values
[16] = S. cerevisiae deletion strains, locus YER110C, hits give low values
[17] = S. cerevisiae deletion strains, locus YER155C, strain BEM2, hits give low values
[18] = S. cerevisiae deletion strains, locus YER167W, strain BCK2, hits give low values
[19] = S. cerevisiae deletion strains, locus YGL078C, strain dbp3, hits give low values
[20] = S. cerevisiae deletion strains, locus YGL086W, strain mad1, hits give low values
[21] = S. cerevisiae deletion strains, locus YGL248W, strain PDE1, hits give low values
[22] = S. cerevisiae deletion strains, locus YGR135W, strain pre9, hits give low values
[23] = S. cerevisiae deletion strains, locus YGR229C, strain SMI1, hits give low values
[24] = S. cerevisiae deletion strains, locus YGR252W, strain gcn5, hits give low values
[25] = S. cerevisiae deletion strains, locus YHR030C, strain SLT2, hits give low values
[26] = S. cerevisiae deletion strains, locus YHR079C, strain IRE1 (second series), hits give low values
[27] = S. cerevisiae deletion strains, locus YHR094C, strain hxt1, hits give low values
[28] = S. cerevisiae deletion strains, locus YHR129C, strain ARP1, hits give low values
[29] = S. cerevisiae deletion strains, locus YHR200W, strain rpn10, hits give low values
[30] = S. cerevisiae deletion strains, locus YIL066C, strain RNR3, hits give low values
[31] = S. cerevisiae deletion strains, locus YIL073C, strain SPO22, hits give low values
[32] = S. cerevisiae deletion strains, locus YIR030C, strain dcg1, hits give low values
[33] = S. cerevisiae deletion strains, locus YJL095W, strain BCK1, hits give low values
[34] = S. cerevisiae deletion strains, locus YJL134W, strain LCB3, hits give low values
[35] = S. cerevisiae deletion strains, locus YJL168C, strain set2, hits give low values
[36] = S. cerevisiae deletion strains, locus YJL187C, strain SWE1 (second series), hits give low values
[37] = S. cerevisiae deletion strains, locus YJR043C, strain POL32, hits give low values
[38] = S. cerevisiae deletion strains, locus YKL009W, strain mrt4, hits give low values
[39] = S. cerevisiae deletion strains, locus YKL068W, hits give low values
[40] = S. cerevisiae deletion strains, locus YKL085W, strain MDH1 (second series), hits give low values
[41] = S. cerevisiae deletion strains, locus YKL085W, strain MDH1, hits give low values
[42] = S. cerevisiae deletion strains, locus YKL190W, strain CNB1, hits give low values
[43] = S. cerevisiae deletion strains, locus YKR001C, strain vps1, hits give low values
[44] = S. cerevisiae deletion strains, locus YLR039C, strain RIC1, hits give low values
[45] = S. cerevisiae deletion strains, locus YLR058C, strain SHM2, hits give low values
[46] = S. cerevisiae deletion strains, locus YLR102C, strain apc9, hits give low values
[47] = S. cerevisiae deletion strains, locus YLR262C, strain YPT6, hits give low values
[48] = S. cerevisiae deletion strains, locus YLR268W, strain sec22, hits give low values
[49] = S. cerevisiae deletion strains, locus YLR330W, strain CHS5, hits give low values
[50] = S. cerevisiae deletion strains, locus YLR342W, strain FKS1 (second series), hits give low values
[51] = S. cerevisiae deletion strains, locus YLR371W, strain rom2, hits give low values
[52] = S. cerevisiae deletion strains, locus YLR418C, strain cdc73, hits give low values
[53] = S. cerevisiae deletion strains, locus YML016C, strain PPZ1, hits give low values
[54] = S. cerevisiae deletion strains, locus YML032C, strain rad52, hits give low values
[55] = S. cerevisiae deletion strains, locus YML124C, strain tub3, hits give low values
[56] = S. cerevisiae deletion strains, locus YMR078C, strain ctf18, hits give low values
[57] = S. cerevisiae deletion strains, locus YMR223W, strain ubp8, hits give low values
[58] = S. cerevisiae deletion strains, locus YMR263W, strain SAP30, hits give low values
[59] = S. cerevisiae deletion strains, locus YMR307W, strain GAS1, hits give low values
[60] = S. cerevisiae deletion strains, locus YNL067W, strain RPL9B, hits give low values
[61] = S. cerevisiae deletion strains, locus YNL233W, strain BNI4, hits give low values
[62] = S. cerevisiae deletion strains, locus YNL250W, strain rad50, hits give low values
[63] = S. cerevisiae deletion strains, locus YNL271C, strain bni1, hits give low values
[64] = S. cerevisiae deletion strains, locus YNL298W, strain CLA4, hits give low values
[65] = S. cerevisiae deletion strains, locus YNL307C, strain MCK1, hits give low values
[66] = S. cerevisiae deletion strains, locus YNL322C, strain KRE1, hits give low values
[67] = S. cerevisiae deletion strains, locus YNR052C, strain pop2, hits give low values
[68] = S. cerevisiae deletion strains, locus YOL006C, strain TOP1, hits give low values
[69] = S. cerevisiae deletion strains, locus YOL012C, strain htz1
[70] = S. cerevisiae deletion strains, locus YOL147C, strain pex11, hits give low values
[71] = S. cerevisiae deletion strains, locus YOR061W, strain CKA2, hits give low values
[72] = S. cerevisiae deletion strains, locus YOR069W, strain VPS5, hits give low values
[73] = S. cerevisiae deletion strains, locus YOR136W, strain idh2, hits give low values
[74] = S. cerevisiae deletion strains, locus YOR144C, strain elg1, hits give low values
[75] = S. cerevisiae deletion strains, locus YOR184W, strain ser1, hits give low values
[76] = S. cerevisiae deletion strains, locus YOR316C, strain cot1, hits give low values
[77] = S. cerevisiae deletion strains, locus YPR119W, strain clb2, hits give low values
[78] = S. cerevisiae deletion strains, locus YPR141C, strain kar3, hits give low values
[79] = S. cerevisiae deletion strains, locus YPR163C, strain tif3, hits give low values
[80] = S. cerevisiae deletion strains, locus YPR167C, strain met16, hits give low values
[81] = S. cerevisiae deletion strains, strain wtn01, hits give low values

Measured: normalized growth

NCCCCC(N)C(=O)NC(Cc1ccc(O)cc1)C(=O)NC(CCCCN)C(=O)O (stereo not drawn) (H-Lys-Tyr-Lys-OH; configuration not given here)
inactive: [1] 1.01 | [2] 1 | [3] 1.01 | [4] 0.983 | [5] 1.01 | [6] 1.06 | [7] 1.02 | S. cerevisiae deletion strains, locus YDL134C, strain PPH21, hits give low values 1.01 | [8] 0.971 | [9] 0.984 | [10] 1.01 | S. cerevisiae deletion strains, locus YDR150W, strain NUM1, hits give low values 0.999 | [11] 1.04 | [12] 0.983 | [13] 1.01 | [14] 1 | [15] 0.996 | [16] 0.987 | [17] 0.985 | [18] 0.995 | [19] 0.988 | [20] 0.963 | [21] 1.01 | S. cerevisiae deletion strains, locus YGR078C, strain PAC10, hits give low values 1.04 | [22] 0.999 | [23] 1.05 | [24] 0.958 | [25] 0.996 | [26] 1 | [27] 0.982 | [28] 1.01 | [29] 0.984 | [30] 1.02 | [31] 0.948 | [32] 0.995 | [33] 1.07 | [34] 0.997 | [35] 1.02 | [36] 1.01 | [37] 0.996 | S. cerevisiae deletion strains, locus YJR075W, strain HOC1, hits give low values 1.1 | [38] 0.958 | [39] 0.987 | [40] 1.04 | [41] 1.04 | [42] 1.01 | [43] 0.979 | [44] 1.04 | [45] 0.999 | [46] 1 | [47] 1 | [48] 1.01 | [49] 0.987 | [50] 1.01 | [51] 0.983 | [52] 1.04 | [53] 1 | [54] 0.976 | [55] 0.99 | [56] 0.982 | [57] 0.981 | [58] 1.05 | [59] 1.07 | [60] 1.04 | S. cerevisiae deletion strains, locus YNL128W, strain TEP1, hits give low values 1.05 | S. cerevisiae deletion strains, locus YNL153C, strain GIM3, hits give low values 1.05 | [61] 1.04 | [62] 0.981 | [63] 0.99 | [64] 0.987 | [65] 0.993 | [66] 0.998 | [67] 0.99 | [68] 1.06 | [69] 0.771 | [70] 0.995 | [71] 1.01 | [72] 1 | [73] 0.998 | [74] 0.989 | [75] 0.966 | [76] 0.99 | S. cerevisiae deletion strains, locus YPL055C, strain LGE1, hits give low values 1.11 | S. cerevisiae deletion strains, locus YPL241C, strain CIN2, hits give low values 1 | [77] 0.998 | [78] 1 | [79] 0.982 | [80] 0.997 | [81] 1.03 | S. cerevisiae strains, strain wild type, hits give low values 1.01

NC(N)=NCCCC(NC(=O)C(N)Cc1ccc(O)cc1)C(=O)O (configuration not stated)
inactive: [1] 1.03 | [3] 0.998 | [4] 0.969 | [5] 1.04 | [6] 1.03 | [7] 0.989 | [8] 0.962 | [9] 0.994 | [10] 0.989 | [11] 1.02 | [12] 0.991 | [13] 0.989 | [14] 0.987 | [15] 0.988 | [16] 0.971 | [17] 0.99 | [18] 1.01 | [19] 1 | [20] 0.981 | [21] 0.997 | [22] 1 | [23] 1.05 | [24] 1.23 | [25] 0.994 | [26] 0.968 | [27] 0.985 | [28] 0.99 | [29] 0.981 | [30] 1.01 | [31] 0.924 | S. cerevisiae deletion strains, locus YIL125W, strain kgd1, hits give low values 0.995 | [32] 0.996 | [33] 0.988 | [34] 0.992 | [35] 0.989 | [36] 0.99 | [37] 1.08 | [38] 0.938 | [39] 0.968 | [40] 0.988 | [41] 0.988 | [42] 0.993 | [43] 0.982 | [44] 1 | [45] 0.991 | [46] 0.972 | [47] 1 | [48] 0.97 | [49] 0.988 | [50] 1.05 | [51] 0.99 | [52] 1.07 | [53] 0.992 | [54] 0.996 | [55] 0.995 | [56] 0.997 | [57] 1.03 | [58] 0.983 | [59] 1.31 | [60] 0.968 | [61] 1 | [62] 0.951 | [63] 1 | [64] 0.995 | [65] 0.985 | [66] 1 | [67] 0.976 | [68] 1.04 | [69] 1.32 | [70] 0.991 | [71] 0.988 | [72] 0.989 | [73] 0.978 | [74] 0.995 | [75] 0.984 | [76] 0.979 | [77] 0.988 | [78] 0.969 | [79] 1 | [80] 0.997 | [81] 0.964
active: [2] 1.25 [resistant]
